Data: PubChem BioAssay
Measured potencies and affinities stand elsewhere. The source made the active and inactive calls. No cut-off is given here; in the data, nearly all actives have IC50 up to about 0.98 µM.

These molecules were tested against Calcium-dependent protein kinase 1 (Plasmodium falciparum (isolate 3D7)) (UniProt P62344) (assay: PfCDPK1 kinase inhibitors, biochemical, TCAMS library (AID 1159585;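 note: inhibitors leave more ATP so luminescence rises with inhibition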)). Conditions: recombinant PfCDPK1, Kinase-Glo ATP depletion luminescence.
Sequence of Calcium-dependent protein kinase 1 (Plasmodium falciparum (isolate 3D7)) (P62344 whole entry, looked up): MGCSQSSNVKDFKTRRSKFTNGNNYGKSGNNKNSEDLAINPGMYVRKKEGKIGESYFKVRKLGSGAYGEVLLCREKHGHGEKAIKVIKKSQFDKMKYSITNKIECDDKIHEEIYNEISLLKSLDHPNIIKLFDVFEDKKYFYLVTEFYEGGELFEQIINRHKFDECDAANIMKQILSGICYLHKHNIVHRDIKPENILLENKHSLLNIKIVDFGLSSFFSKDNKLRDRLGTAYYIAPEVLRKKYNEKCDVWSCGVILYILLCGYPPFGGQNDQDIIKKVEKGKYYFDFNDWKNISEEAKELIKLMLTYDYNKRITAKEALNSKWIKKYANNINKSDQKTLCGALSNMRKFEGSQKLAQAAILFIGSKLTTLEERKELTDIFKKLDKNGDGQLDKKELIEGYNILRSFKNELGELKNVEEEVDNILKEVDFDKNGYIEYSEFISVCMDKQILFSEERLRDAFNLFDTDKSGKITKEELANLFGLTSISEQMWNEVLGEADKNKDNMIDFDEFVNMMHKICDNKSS

outcome, inactive:
Cc1cccc2[nH]c(-c3cccc(-c4cccc(CN5CCN(c6ccc(C#N)cn6)CC5)c4)c3)nc12, C[C@H](Cc1ccc(OCCCCCCOc2ccc(C[C@@H](C)NC[C@H](O)c3cccc(Cl)c3)cc2)cc1)NC[C@H](O)c1cccc(Cl)c1, COc1ccc(-n2ccnc2SCC(=O)Nc2cc(Cl)ccc2OC)c(OC)c1, COc1ccccc1C1CCN(CCCCNC(=O)c2ccc(NC(=O)c3ccc(Cl)cc3)cc2)CC1, COc1ccccc1CNc1ncc(-c2ccsc2)c(-c2nccs2)n1, COc1ccc2c(NN=Cc3ccc(N(C)C)cc3)ccnc2c1, NC1CCCN(Cc2cccc(-c3ccc(-c4nc5ccccc5[nH]4)s3)c2)C1 (stereo not given), COc1cc2c(cc1C(F)(F)F)N(C(=O)Nc1cc(OC(F)(F)F)cc(-c3cccnc3)c1)CC2, O=C(Cc1cnc[nH]1)Nc1ccc(-c2cccc(-c3nc4ccc(C(F)(F)F)cc4[nH]3)c2)cc1, CCCOc1ccc(CCCON2C(N)=NC(N)=NC2(C)C)cc1, CC(C)(C)NCCN(Cc1ccc(-c2ccc(C(F)(F)F)cc2)cc1)C(=O)Cn1c(CCc2cccc(F)c2F)nc(=O)c2ccccc21, CC1(C)N=C(N)N=C(N)N1OCCNCc1ccc(Cl)cc1, Cc1ccc(C2=NNC3(S2)C(=O)Nc2ccc(C)cc23)cc1 (stereo not given), CCc1ccc(N2C(=O)C3C(Cc4ccc(OC(C)(C)C)cc4)NC4(C(=O)N(Cc5ccccc5)c5ccc(F)cc54)C3C2=O)cc1 (stereo not given), CCNc1cc(C(=O)N[C@@H](Cc2ccc(Cl)cc2)[C@H](O)CNC2CCCCC2)cc(N2CCCCS2(=O)=O)c1, CC(C)[C@H](NC(=O)NC1CCC(CCN2[C@@H]3CC[C@H]2CC(OC(=O)C(CO)c2ccccc2)C3)CC1)C(O)(c1ccccc1)c1ccccc1 (stereo not given in full), CC(C)N1CCC(N(Cc2ccc(-c3ccc(C(F)(F)F)cc3)cc2)C(=O)Cn2c(CCc3cccc(F)c3F)cc(=O)c3c2CCC3)CC1, c1ccc(Nc2nc(-c3ccccn3)cs2)nc1, CCOC(=O)NC1=NC(C)(C)N(OCc2ccc(Cl)c(Cl)c2)C(N)=N1, CCn1c(SCC(=O)Nc2cc(C(F)(F)F)ccc2Cl)nc2ccccc2c1=O, COc1cc(NC(=O)/C=C/c2cccc3ccoc23)ccc1OCCN(C(C)C)C(C)C, COc1ccc(OCCCN2CCN(CC(c3ccc(F)cc3)N3CCN(C(C)C)CC3)CC2)c2ccccc12 (stereo not given), Cc1cccc(Nc2nccc(NCC(O)c3cccc(C(F)(F)F)c3)n2)c1 (stereo not given), Cc1cccc2[nH]c(-c3ccc(-c4ccc(NC(=O)C(=O)c5cccn5C)cc4)cc3)nc12, CC(C)NCc1ccc(-c2cccc(-c3nc4ccccc4[nH]3)c2)cc1, Cc1cccc2[nH]c(-c3ccc(-c4cccc(CN5CCN(c6ccncc6)CC5)c4)cc3)nc12, CC(C)CN1CCCN(Cc2cccc(NC(=O)c3cc4ccccc4s3)c2)CC1, Cc1cc(NCCCCCCN)nc(Nc2ccc(Cl)cc2)n1, CCCCCCCN1CC[C@@H](CCCc2ccnc3ccc(OCCCCN=C(N)NO)cc23)[C@@H](CC)C1, COc1cc(CCN(C)Cc2ccc(OC)c(OC)c2)ccc1NC(=O)c1cccc2c(=O)c3cccc(F)c3[nH]c12, COc1ccc2nccc([C@@H](O)CN3CCC(NC[C@H](Cc4ccccc4)NC(=O)OC(C)(C)C)CC3)c2c1, CC(=O)NCCNc1nccc(N2CCc3ncnc(Nc4ccc(OCc5cccc(F)c5)c(Cl)c4)c3C2)n1, Cc1cc(N)c2cc(NC(=O)CCC(=O)Nc3ccc4nc(C)cc(N)c4c3)ccc2n1, COc1cc(CNCCC(C)C)ccc1OCc1cccc(COc2ccc(CNCCC(C)C)cc2OC)c1, O=C(/C=C/c1ccc(Cl)c(Cl)c1)NCCCCCCN1CCCN(C(=O)Nc2ccc(C(F)(F)F)cc2)CC1, CN1CCN(CCCN(Cc2ccc(-c3ccc(CNCc4ccc5c(c4)OCO5)cc3)cc2)C(=O)Nc2ccccc2)CC1, O=[N+]([O-])c1cccc(Nc2nccc(-c3cnn4ncccc34)n2)c1, COc1ccc(C(=O)N[C@@H](CC(C)C)C(=O)N[C@H](/C=N/NC(=O)c2ccccc2)CCc2ccccc2)cc1OCCN1CCOCC1, CC(C)CCNCc1c(O)ccc2ccccc12, Cc1ccc(/C=C/C(=O)N2CCC(CCN3CCC(c4c[nH]c5ccccc45)CC3)CC2)cc1C
